The results in this text go back to PubChem BioAssay AID1814 (Broad Institute, 2009).

Structures are written as SMILES. About 22,000 (7.3%) of roughly 300,000 compounds were called active. Not shown: some 2% with an inconclusive outcome. Many of the other results were omitted from the sample, so actives are more common in it than they were. A number with no mark means an inactive call. No stated cut-off is given here; in the data, active means activity score below about -60%; inconclusive means mostly about -28% to -61%; inactive means positive scores.

This assay in a line: Activators working through SNCA 5'UTR binding (MLPCN) (AID 1814). The following applies: alpha-synuclein 5'UTR reporter, activators screen; active compounds read low; tested at 7.5 µM.
In the case of `CSc1cccc(NC(=S)N(C(C)C)C(C)c2ccccn2)c1` (stereo not given), the activity score is -66.1% (active). The result for `O=C(CC1Nc2ccccc2NC1=O)Nc1ccccc1` (stereo not given) reads -128% (active). As for `COc1ccc(CNC(=O)c2ccc3oc(C(C)C)nc3c2)cc1`, the figure is -118% (active); as for `CC(=O)c1cccc(NC(=O)C2COc3ccccc3O2)c1` (stereo not given), -134% (active); as for `Oc1ccc(/C=N/NC2=NCCCCC2)c(O)c1`, -141% (active). As for `CCc1nnc(NC(=O)c2cccs2)s1`, the figure is -125% (active); as for `CCOC(=O)/C(C#N)=C/c1ccc(OCC(=O)Nc2ccccc2)c(OC)c1`, -119% (active); as for `Cc1c(C(=O)OC(C)C)sc(NC(=O)c2cccnc2)c1C#N`, -80.1% (active). For the compound `CSc1ccccc1NC(=O)c1cnc2sc(C)cn2c1=O`, the activity score was -129% (active). The result for `O=C(Nc1ccc(Cl)cc1)/C(=C1\CCCN1)[N+](=O)[O-]` reads -97.2% (active); that for `CCc1ccc(-c2cc(C(=O)NN3CCN(C)CC3)c3ccccc3n2)cc1`, -112% (active); that for `Cc1nc(-c2ccccc2)sc1C1(C)CC(c2cccnc2)=NO1` (stereo not given), -91.2% (active).

On to `CC(C)[C@@H]1COC(c2cccc(C3=N[C@H](C(C)C)CO3)c2)=N1`, for which the activity score is -152% (active). As for `COc1ccc2[nH]c3c(=O)n(Cc4ccco4)cnc3c2c1`, the figure is -65.2% (active); as for `C=CCNC(=O)c1cc(-c2ccccc2O)on1`, -65.4% (active); as for `Cc1ccc(C(=O)Nc2ccc3c(c2)OCO3)cc1S(=O)(=O)N1CCCCC1`, -66.6% (active). As to `Clc1ccc(N/N=C/c2cccs2)nn1`, the activity score was -131% (active). The result for `Cn1c(SCc2nc3ccccc3s2)nnc1-c1ccc2c(c1)OCO2` reads -72.1% (active); that for `Cn1c(=NC(=O)c2cnccn2)sc2ccccc21`, -97.9% (active). As for `Cc1cccc(-n2ncc3c(N4CCc5ccccc54)ncnc32)c1`, the figure is -164% (active). As for `O=C(CC1CCCCC1)NCc1ccccc1`, the activity score is -86.3% (active). For the compound `Cc1[nH]n(C(N)=S)c(=O)c1N=Nc1ccc(Cl)cc1Cl`, the activity score was -112% (active). The result for `CC1CCc2sc3nc(N4CCN(CCO)CC4)n4ncnc4c3c2C1` (stereo not given) reads -73.1% (active); that for `CCOc1ccc(/C=N/NC(N)=S)cc1`, -63.3% (active); that for `CCCOc1ccc(-c2nc(N)n[nH]2)cc1`, -93.7% (active). On to `O=C(NCCc1c[nH]c2ccccc12)c1cc2ccccc2oc1=O`, for which the activity score was -188% (active). The result for `COc1ccc(/C=C2\SC(=O)N(CCC(=O)NC3CCS(=O)(=O)C3)C2=O)cc1` (stereo not given) reads -71.6% (active); that for `O=C(CSc1ccccn1)Nc1nc2c(ccc3ccccc32)s1`, -63.2% (active).

Turning to `CCCCCCOC(=O)NCC(O)c1ccccc1` (stereo not given), the activity score was -126% (active). For the compound `O=C(CSC1=NCCS1)Nc1nc(-c2ccccc2)cs1`, the activity score was -83% (active). The result for `O=C(O)c1cccc(N=NN2CCCCCC2)c1` reads -74.8% (active). Turning to `CCN(CC)C(=O)CSc1nc2ccccc2o1`, the activity score is -63.8% (active). On to `COc1ccc(-c2csc(Cc3nc(O)cs3)n2)cc1`, for which the activity score was -207% (active).

With `CC(C)(C)c1csc(NC2=NS(=O)(=O)c3ccccc32)n1`, the activity score was -127% (active). As for `O=C1N=C(N2CCOCC2)S/C1=C\C=C/c1ccccc1`, the activity score was -170% (active). As for `Cc1c(NC(=O)c2cc(-c3ccc(Cl)s3)nc3ccccc23)c(=O)n(-c2ccccc2)n1C`, the figure is -105% (active); as for `COc1ccc(NC(=O)c2ccc(OC)cc2)cc1`, -63% (active). The result for `c1ccc(-c2nccc(-c3ccc(-n4cnc5ccccc54)cc3)n2)nc1` reads -88% (active).

Take `Cc1ccc(C(=O)NC(=S)Nc2ccccc2C)cc1`: the activity score is -122% (active).

As for `O=C(Nc1ncccc1O)c1ccc(S(=O)(=O)N2CCCC2)cc1`, the activity score is -67.4% (active).

For the compound `CN(C)S(=O)(=O)c1ccc2oc(SCC(=O)Nc3ccccc3F)nc2c1`, the activity score was -147% (active). The result for `CC(C)OC(=O)c1sc2nc3c(cc2c1N)C(=O)CCC3` reads -182% (active); that for `C=CCc1c(C)nc2cc(-c3ccccc3)[nH]n2c1=O`, -102% (active).

As to `Cc1ccc2nc(-c3ccc(NC(=O)CN(C)S(=O)(=O)c4ccccc4)cc3)sc2c1`, the activity score is -67.2% (active). As for `O=C(COc1ccc2oc3c(c2c1)CCCC3)Nc1ccccn1`, the figure is -131% (active); as for `COC(=O)c1ccc(/C=N/N2C(C)CCCC2C)cc1` (stereo not given), -172% (active); as for `O=C(CC1SCCNC1=O)Nc1ccc(Cl)c(Cl)c1` (stereo not given), -77.7% (active).

Regarding `COc1ccc(-c2ccc3nnc(SCC(=O)Nc4ccc(NC(C)=O)cc4)n3n2)cc1`, the activity score is -81.8% (active). As for `COc1cc(NC(=O)c2cccs2)ccc1NC(=O)c1ccccc1Cl`, the figure is -62.1% (active); as for `CCN(CC)CCOc1ccc2c(c1)C(=NNC(=O)c1ccccn1)c1cc(OCCN(CC)CC)ccc1-2`, 109%; as for `Nc1nnc(SCC(=O)Nc2ccc3nc(SCC(=O)Nc4ccccc4)sc3c2)s1`, -107% (active). As for `CCCCCOc1ccc(CSC2=NCCN2)cc1[N+](=O)[O-]`, the figure is -150% (active).

With `CCOc1ccc(NS(=O)(=O)c2ccc(C)c(C(N)=O)c2)cc1`, the activity score was -72.9% (active). The result for `O=c1c2ccccc2ncn1/N=C/c1ccccc1` reads -192% (active); that for `O=C1c2ccccc2S(=O)(=O)c2cc(N3CCN(c4ccccn4)CC3)ccc21`, -68.6% (active). As for `Fc1cc(F)c2nc(Nc3nc4c(F)cccc4s3)sc2c1`, the figure is -218% (active); as for `Cc1nnc(NC(=O)/C=C/c2ccco2)s1`, -101% (active); as for `C=CCNc1cnn(-c2ccc(C)cc2)c(=O)c1Cl`, -80.9% (active). The result for `Cc1ccc(NC(=O)C2CC2c2ccccc2)cc1` (stereo not given) reads -65.1% (active).

On to `O=C1/C(=C\Nc2ccccc2)CCN1c1ncccn1`, for which the activity score was -99.5% (active). `COc1ccc(C(=O)CC(=O)c2ccc(C)cc2)c(O)c1`: the activity score is -96.9% (active). The result for `O=C(c1ccc(CSc2ccccc2)cc1)N1CCCCCC1` reads -99.5% (active). As for `CC1CCCN(c2ccc(C(=O)NCCc3ccccc3)cn2)C1` (stereo not given), the figure is -104% (active); as for `O=C(Nc1ccc(Cl)cn1)Nc1cccs1`, -78.6% (active). The result for `CCOC(=O)c1c(Cc2ccc(Cl)cc2)c[nH]c1C` reads -90.9% (active). For `O=C(c1ccccc1)c1ccc(OC(=O)N2CCCC2)cc1`, the activity score was -65.8% (active).

Turning to `Fc1ccc2nc(N3CCCCC3)sc2c1`, the activity score is -129% (active).

Take `O=C(Nc1nnc(-c2ccccc2F)s1)c1ccccc1F`: the activity score was -172% (active).

In the case of `COc1ccc(CCn2c(=N)c(C(=O)NCc3ccco3)cc3c(=O)n4cccc(C)c4nc32)cc1`, the activity score was -87.1% (active). Regarding `Cc1ccnc(NC(=O)CCNS(=O)(=O)c2ccc(C)c(C)c2)c1`, the activity score is -87.9% (active). `Cc1ccc(-c2nn(-c3ccccc3)cc2/C=C2\SC(=S)N(CCCCCC(=O)O)C2=O)o1`: the activity score was -89.9% (active). As for `c1ccc(CN2CCC(N=C3NN=C(c4ccc5c(c4)OCCO5)CS3)CC2)cc1`, the figure is -223% (active); as for `Cc1ccc(NC(=O)Nc2ccc3oc(C)nc3c2)cc1`, -272% (active); as for `COC(=O)c1ccc(NC(=O)Nc2ccc(C)cc2)cc1`, -81.9% (active). As for `CCOC(=O)CSC1=C(C#N)C(c2sccc2C)CC(=O)N1` (stereo not given), the figure is 75%.

Turning to `Cc1cc(C(=O)NCCc2ccc(Cl)cc2)c(C)o1`, the activity score was -131% (active). The result for `COc1cc(OC)cc(-c2nc(=S)n3ccsc3n2)c1` reads -77.6% (active). The result for `Cc1ccc(-c2csc(-c3cc(C)on3)n2)cc1` reads -149% (active); that for `Cc1ccc2nc(/C(C#N)=C\c3ccc(OC(=O)c4cccs4)cc3)[nH]c2c1`, -283% (active).

`CCOC(=O)c1cc2cc(C)ccc2[nH]1`: the activity score is -132% (active). For `CCOC(=O)C1(Cc2ccccc2C)CCCN(C(=O)c2ccc(COC)o2)C1` (stereo not given), the activity score was -84.1% (active). The result for `CCC(=C/c1sc2ccc3ccccc3c2[n+]1C)/C=C1\Sc2ccc3ccccc3c2N1C` reads -122% (active).

With `O=C(NCc1ccco1)c1sc2cccc(F)c2c1Cl`, the activity score is -99.4% (active). The result for `COc1ccc(-c2nnc(SCC(=O)c3cccs3)o2)c(OC)c1` reads -106% (active). Consider `O=C(Nc1ccc2nccnc2c1)c1ccco1`, for which the activity score is -105% (active). As for `CCOC(=O)c1cn[nH]c1NC(=S)Nc1ccccc1`, the figure is -131% (active); as for `CC(C)(C)c1ccc(/C=C2\SC(=O)N=C2N)cc1`, -78.7% (active); as for `CC(C)CNC(=O)c1cc(-c2ccc(Br)cc2)on1`, -187% (active). As for `CCOC(=O)C1=C(CN2CCc3ccccc32)NC(=O)NC1c1ccc(Cl)cc1` (stereo not given), the figure is 44.8%. The result for `CCc1c(C)sc(NC(=O)c2cccs2)c1C(N)=O` reads -151% (active); that for `C=CCNC(=O)/C=C/c1ccc(C(C)C)cc1`, -129% (active). `COC(=O)c1c(C)[nH]c(C(=O)/C=C/c2ccc(Cl)cc2)c1C`: the activity score was -131% (active). The result for `Cc1csc(NC(=S)Nc2cccc(Cl)c2)n1` reads -193% (active); that for `O=[N+]([O-])c1ccc(O)c(/C=N/Nc2ccccc2[N+](=O)[O-])c1`, -63.1% (active); that for `Cc1ccc(N2C(=O)S/C(=C/c3cn(C)c4ccccc34)C2=O)cc1`, -177% (active). As for `O=C(Nc1ccc2sc3ccccc3c(=O)c2c1)c1ccccc1Cl`, the figure is -135% (active); as for `Cc1ccc(NC(=O)NC(=O)c2ccccc2)cc1F`, -128% (active).

With `Cc1nc(C)c(-c2csc(NCCc3ccccc3)n2)s1`, the activity score was -84.7% (active). As for `Oc1ccc(Br)cc1/C=N/Nc1ccccn1`, the figure is 66.4%.

`COc1ccc(-n2cnc3cc(NCc4ccco4)ccc32)cc1`: the activity score is -126% (active). As for `COc1ccccc1-c1nnc(SCC(=O)Nc2ccccc2)o1`, the figure is -187% (active). In the case of `Cc1cccc2nc(CNc3ccc(F)cc3)cn12`, the activity score is -64.9% (active). Take `Cc1onc(-c2ccccc2Cl)c1C(=O)N(Cc1ccc(N(C)C)cc1)C(C)C`: the activity score was 73.1%.

For `CN1C(=O)/C(=C/C=C2\SCCN2C)OC1=S`, the activity score is -169% (active).

`Nc1cccc(CCc2nc3ccccc3[nH]2)c1`: the activity score is -77.9% (active). As for `Cc1ccnc(Nc2nc3ccccc3s2)n1`, the figure is -81.3% (active); as for `CC(=O)c1ccc(Oc2cc(C)nc(-n3nc(C)cc3C)n2)cc1`, 80.1%.

In the case of `CC(C)CCC(C)NC(=O)c1ccc2nccnc2c1` (stereo not given), the activity score was -75.9% (active). As for `S=C(NCCc1ccccc1)Nc1ccccc1`, the figure is -89.3% (active). The result for `Cc1ccc(NC(=S)Nc2ncccc2C)c(C)c1` reads -199% (active).
